Among the data in PubChem BioAssay AID651687 (Broad Institute, 2012) are inhibition values, retold here.

Broadly, the inhibition is the change of the read-out against control, counted positive when it falls.

Values joined by “and” are separate entries in the source; they are usually repeats but may differ in a detail not shown here. Equal entries are not always repeated. Hit rate of the full screen: of about 350,000 compounds, about 600 (0.17%) were called active. The full list was thinned out, with actives kept by preference. Unmarked numbers belong to inactive results.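 How the source made its calls: active means every replicate shows inhibition of at least 40%; inconclusive means mean inhibition at least 40% but some replicate below; inactive means the rest.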

The experiment can be described thus: compounds lowering acetylated PGC1a in cells – cell-based, U2OS, AlphaScreen, inhibitor mode, primary screen (AID 651687).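 Further: 0% = neutral control wells and 100% = positive control wells.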 Particulars: U2OS PGC1a acetylation, AlphaScreen anti-acetyl-lysine; at 15.6 µM; hits give high values; with virally co-expressed GCN5 acetyltransferase. (In general: Alpha assays give light when donor and acceptor beads are brought close together.)
On to `COc1ccc(C(N)c2csc(NC(=O)Nc3cccc(C(F)(F)F)c3)n2)cc1` (configuration not stated), for which the inhibition is -29.2%.

As for `CC(C)NC(=O)Nc1ccc2c(c1)C(=O)N([C@@H](C)CO)C[C@H](C)[C@H](CN(C)S(=O)(=O)c1ccc(Cl)cc1)OCCCC[C@H](C)O2`, the inhibition was -18.6%.

On to `CN1CCN(C(=O)C[C@H]2CC[C@H]3[C@@H](COC[C@H](O)CN3CC3CCOCC3)O2)CC1`, for which the inhibition is 0.0455%.

For `CO[C@H]1CN(C)C(=O)c2ccc(NC(=O)C3CC3)cc2OC[C@H](C)N(Cc2ccncc2)C[C@@H]1C`, the inhibition was -7.97%.

With `Cn1cnc(S(=O)(=O)N2CC[C@@H]3[C@H]2c2cc(C#Cc4cccc(F)c4)ccc2N[C@@H]3CO)c1`, the inhibition is -5.83%.

Take `CO[C@H]1CN(C)C(=O)c2cc(NS(=O)(=O)c3ccccc3)ccc2OC[C@H](C)N(C(=O)NC(C)C)C[C@@H]1C`: the inhibition is 8.54%.

Consider `C[C@@H]1CN([C@@H](C)CO)C(=O)c2cc(NC(=O)c3ccncc3)ccc2O[C@@H]1CN(C)S(C)(=O)=O`, for which the inhibition was 6.79%.

Consider `O=C(C1CC1)N1CC(=O)N2[C@H](CO)[C@@H](c3ccc(-c4ccccc4F)cc3)[C@@H]2C1`, for which the inhibition is 6.24%.

In the case of `COc1ccc(N2CCC(N3CCN(C)C(CCO)C3)CC2)cc1` (configuration not stated), the inhibition was 0.824%.

On to `N#Cc1ccc(-c2ccc3c(c2)[C@H]2[C@H](CCN2Cc2ccc4c(c2)OCO4)[C@@H](CO)N3)cc1`, for which the inhibition is -7%.

As to `O=C(CC(F)(F)F)N1C[C@H]2[C@@H](c3ccccc31)[C@H](CO)N2C(=O)Cc1cccnc1`, the inhibition is 0.596%.

On to `N#CC1=C(N)Oc2cc(N)ccc2C1c1ccccc1` (configuration not stated), for which the inhibition is -1.66%.

With `COC(=O)C[C@H]1CC[C@@H]2[C@@H](COc3ccc(NC(=O)Nc4ccc(Cl)cc4)cc3C(=O)N2C)O1`, the inhibition was -4.91%.

For the compound `CO[C@@H]1CN(C)C(=O)c2ccc(NC(=O)c3ccccc3F)cc2OC[C@@H](C)N(CC2CCOCC2)C[C@H]1C`, the inhibition is -3.01%.

For `Cc1cc2c(c(=O)n1C)C(C(C)C)C(C#N)=C(N)O2` (configuration not stated), the inhibition is 8.23%.

For the compound `CO[C@@H]1CN(C)C(=O)c2ccc(NC(=O)NC(C)C)cc2OC[C@H](C)N(Cc2ccc(-c3ccccn3)cc2)C[C@H]1C`, the inhibition was -3.93%.

As for `CCCNC(=O)C[C@H]1CC[C@@H]2[C@H](COC[C@H](O)CN2CC2CCCCC2)O1`, the inhibition was -2.1%.

For `O=C(C[C@@H]1CC[C@@H](NC(=O)c2cccnc2)[C@H](CO)O1)NCCN1CCCCC1`, the inhibition is 6.21%.

As to `C[C@@H]1CN([C@H](C)CO)S(=O)(=O)c2ccc(C#CC3CCCC3)cc2O[C@@H]1CN(C)Cc1ccccc1C(=O)O`, the inhibition is -5.77%.

For `Cc1nc2ccccc2c(=O)n1NC(=O)c1ccc(Cl)c([N+](=O)[O-])c1`, the inhibition is 44.8% (active).

As for `CO[C@H]1CN(C)C(=O)c2ccc(NC(=O)c3nc4ccccc4s3)cc2OC[C@@H](C)N(Cc2cncnc2)C[C@H]1C`, the inhibition is 10.9%.

On to `O=C(NC1=CC(=O)c2ccccc2C1=O)c1ccccc1`, for which the inhibition is 80.8% (active).

Turning to `COc1ccc(NC(=O)Nc2cccc3c2O[C@@H](CN(C)S(=O)(=O)c2ccc(C)cc2)[C@H](C)CN([C@@H](C)CO)C3=O)cc1`, the inhibition is 3.27%.

As for `C[C@H]1CN([C@@H](C)CO)C(=O)c2cc(-c3ccc(C#N)cc3)cnc2O[C@@H]1CN(C)Cc1ccncc1`, the inhibition was -4.55%.

Regarding `CC(C)CC#Cc1ccc2c(c1)O[C@H](CN(C)C(=O)C1CC1)[C@@H](C)CN([C@@H](C)CO)S2(=O)=O`, the inhibition was 3.73%.

Take `COc1cc(NC(=O)c2cncc(-c3ccc(C#N)cc3)c2)cc(C(=O)Nc2cccc(C(F)(F)F)c2)c1`: the inhibition was 4.55% and 7.38%.

For the compound `CC(=O)N(C)C[C@@H]1Oc2ncc(C#CCc3ccccc3)cc2C(=O)N([C@H](C)CO)C[C@H]1C`, the inhibition is 2.72%.

`N[C@@H](Cc1ccccc1)C(=O)N1CCOCC1`: the inhibition is -8.48%.

For the compound `O=C(C[C@@H]1C[C@@H]2c3cc(NC(=O)c4ccc5c(c4)OCO5)ccc3O[C@@H]2[C@H](CO)O1)NCCc1ccccc1`, the inhibition is -4.93%.

For the compound `C[C@H](CO)N1C[C@H](C)[C@H](CN(C)Cc2ccc(C(=O)O)cc2)Oc2ccc(NC(=O)NC3CCCCC3)cc2C1=O`, the inhibition was 6.53%.

For `CCCN1C[C@@H](C)[C@@H](OC)CN(C)C(=O)c2cc(NC(=O)C3CCC3)ccc2OC[C@H]1C`, the inhibition was -10.1%.

For `O=C(N/N=C\c1cc2c(cc1Cl)OCO2)c1ccc(Br)s1`, the inhibition was -10.7%.

`O=C(Cc1ccccc1)N1CC[C@H]2[C@H](CO)Nc3ccc(-c4ccccc4F)cc3[C@H]21`: the inhibition was -17.2%.

For `CCOc1ccccc1CN1CCN(C2CCC2)CC1CCO` (configuration not stated), the inhibition is 74.8% (active).

`CCN1[C@@H]2Cn3c(ccc(-c4cccnc4)c3=O)[C@H]1[C@@H](C(=O)NC1CCCCC1)[C@@H]2CO`: the inhibition is 1.27%.

For `Cc1noc(C)c1NC(=O)N(C)C[C@H]1OCCCC[C@H](C)Oc2ccc(NC(=O)Cc3ccccc3)cc2C(=O)N([C@H](C)CO)C[C@@H]1C`, the inhibition was 0.037%.

Consider `C[C@@H]1CN([C@H](C)CO)C(=O)c2cc(NC(=O)c3ccccc3)ccc2O[C@@H](C)CCCCO[C@H]1CN(C)C(=O)c1ccncc1`, for which the inhibition was 8.37%.

For the compound `C[C@@H]1CN([C@@H](C)CO)C(=O)c2cc(/C=C/c3ccccc3)cnc2O[C@H]1CN(C)C(=O)Nc1ccc(C(F)(F)F)cc1`, the inhibition is -1.88%.

Take `C[C@@H]1CN([C@@H](C)CO)C(=O)c2cccc(NC(=O)c3ccc(-c4nccs4)cc3)c2O[C@H]1CN(C)C(=O)Nc1ccccc1`: the inhibition was -1.84%.

Regarding `O=C(c1ccncc1)N1CC2(C1)[C@@H](c1ccccc1)[C@H](CO)N2C(=O)c1ccncc1`, the inhibition is 6.1%.

For `CN1CCN(CCC(=O)N/N=C/C=C2\N(C)c3ccccc3C2(C)C)CC1`, the inhibition was 17.1%.

On to `Cc1noc(C)c1NC(=O)Nc1ccc2c(c1)C(=O)N([C@@H](C)CO)C[C@H](C)[C@@H](CN(C)C(=O)Nc1ccccc1)O2`, for which the inhibition is -6.84%.
